Reference: the supplement of paper PMC9694430

Tests used:
Assay in all cases: thermal shift delta Tm vs DMSO control; higher = stronger stabilization (binding)
Details in all cases: 12.5 µM; protein concentration 2 µM
LOC_OS01G57100-cb003 = system: LOC_OS01G57100-cb003
How it was run: (§1)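 Heating from 25°C to 95°C at 0.05°C/s, fluorescence was recorded for 19.5 μl wells of 2 μM E. coli-expressed, purified rice kinase domain in 100 mM potassium phosphate pH 7.5, 150 mM NaCl, 10% glycerol and 5 × SYPRO Orange with compound in DMSO. Boltzmann fits gave melting temperatures for this differential scanning fluorimetry assay. The shift reported is the mean of three replicates against the DMSO-only protein.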

LOC_OS01G60330-cb001 = system: LOC_OS01G60330-cb001
How it was run: as §1

LOC_OS01G60700-cb002 = system: LOC_OS01G60700-cb002
How it was run: as §1

LOC_OS01G63280-cb003 = system: LOC_OS01G63280-cb003
How it was run: as §1

LOC_OS01G67340-cb003 = system: LOC_OS01G67340-cb003
How it was run: as §1

LOC_OS01G70970-cb002 = system: LOC_OS01G70970-cb002
How it was run: as §1

LOC_OS02G07810-cb001 = system: LOC_OS02G07810-cb001
How it was run: as §1

LOC_OS02G08530-cb003 = system: LOC_OS02G08530-cb003
How it was run: as §1

LOC_OS02G14120-cb001 = system: LOC_OS02G14120-cb001
How it was run: as §1

LOC_OS02G17970-cb001 = system: LOC_OS02G17970-cb001
How it was run: as §1

LOC_OS02G45750-cb003 = system: LOC_OS02G45750-cb003
How it was run: as §1

LOC_OS02G54510-cb004 = system: LOC_OS02G54510-cb004
How it was run: as §1

LOC_OS03G04050-cb001 = system: LOC_OS03G04050-cb001
How it was run: as §1

LOC_OS03G12390-cb001 = system: LOC_OS03G12390-cb001
How it was run: as §1

LOC_OS03G27990-cb004 = system: LOC_OS03G27990-cb004
How it was run: as §1

LOC_OS03G50450-cb001 = system: LOC_OS03G50450-cb001
How it was run: as §1

LOC_OS03G50810-cb003 = system: LOC_OS03G50810-cb003
How it was run: as §1

LOC_OS04G35114-cb001 = system: LOC_OS04G35114-cb001
How it was run: as §1

LOC_OS04G38480-cb003 = system: T1, LOC_OS04G38480-cb003
T1 sequence (whole entry): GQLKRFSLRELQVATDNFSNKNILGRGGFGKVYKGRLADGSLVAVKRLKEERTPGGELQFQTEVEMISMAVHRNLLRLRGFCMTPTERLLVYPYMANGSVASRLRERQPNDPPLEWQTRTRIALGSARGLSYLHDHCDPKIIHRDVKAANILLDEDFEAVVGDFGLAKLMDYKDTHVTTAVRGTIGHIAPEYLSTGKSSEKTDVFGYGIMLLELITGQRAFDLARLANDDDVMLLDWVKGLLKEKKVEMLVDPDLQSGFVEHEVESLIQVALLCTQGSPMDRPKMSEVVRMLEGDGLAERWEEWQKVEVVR
How it was run: as §1

LOC_OS04G41100-cb001 = system: T2, LOC_OS04G41100-cb001
T2 sequence (whole entry): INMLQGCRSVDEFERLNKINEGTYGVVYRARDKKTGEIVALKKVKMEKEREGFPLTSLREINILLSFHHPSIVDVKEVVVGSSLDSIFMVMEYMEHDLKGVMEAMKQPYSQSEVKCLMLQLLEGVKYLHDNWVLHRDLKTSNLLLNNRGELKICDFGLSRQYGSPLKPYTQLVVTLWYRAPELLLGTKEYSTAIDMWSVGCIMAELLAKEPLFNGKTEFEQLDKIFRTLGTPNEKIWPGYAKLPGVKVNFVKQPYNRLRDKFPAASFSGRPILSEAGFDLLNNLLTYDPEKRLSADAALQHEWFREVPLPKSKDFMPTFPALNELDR
How it was run: as §1
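Also: purified Escherichia coli-expressed rice kinase domain construct.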

Row | SMILES | thermal shift delta Tm (LOC_OS01G57100-cb003) [°C] | thermal shift delta Tm (LOC_OS01G60330-cb001) [°C] | thermal shift delta Tm (LOC_OS01G60700-cb002) [°C] | thermal shift delta Tm (LOC_OS01G63280-cb003) [°C] | thermal shift delta Tm (LOC_OS01G67340-cb003) [°C] | thermal shift delta Tm (LOC_OS01G70970-cb002) [°C] | thermal shift delta Tm (LOC_OS02G07810-cb001) [°C] | thermal shift delta Tm (LOC_OS02G08530-cb003) [°C] | thermal shift delta Tm (LOC_OS02G14120-cb001) [°C] | thermal shift delta Tm (LOC_OS02G17970-cb001) [°C] | thermal shift delta Tm (LOC_OS02G45750-cb003) [°C] | thermal shift delta Tm (LOC_OS02G54510-cb004) [°C] | thermal shift delta Tm (LOC_OS03G04050-cb001) [°C] | thermal shift delta Tm (LOC_OS03G12390-cb001) [°C] | thermal shift delta Tm (LOC_OS03G27990-cb004) [°C] | thermal shift delta Tm (LOC_OS03G50450-cb001) [°C] | thermal shift delta Tm (LOC_OS03G50810-cb003) [°C] | thermal shift delta Tm (LOC_OS04G35114-cb001) [°C] | thermal shift delta Tm (LOC_OS04G38480-cb003) [°C] | thermal shift delta Tm (LOC_OS04G41100-cb001) [°C]
1 | COc1cc(-c2cc(-c3ccc(N4CCNCC4)cc3)cnc2C)cc(OC)c1OC | -0.02 | 1.13 | 0.16 | -0.05 | 0.51 | 0.29 | 0.05 | 0.49 | 1.25 | 0.44 | 2.4 | 0.19 | 0.41 | -0.01 | 0.29 | 0.65 | 0.51 | 2.27 | 1.94 | 0.29
2 | COc1cc2c(cc1OC)[C@@H]1C(=O)c3ccc4c(c3O[C@@H]1CO2)C=CC(C)(C)O4 [Deguelin] | 1.25 | 1.41 | 0.73 | 0.43 | 0.31 | 0.2 | 0.57 | 0.83 | 0.97 | 1.35 | 0.46 | -0.02 | 0.25 | -0.38 | 0.07 | 0.4 | 0.24 | 0.63 | 1.39 | 0.34
3 | Nc1cccc(-c2cc3c(Oc4cccc(O)c4)ncnc3[nH]2)c1 | 2.04 | 0.91 | 1.51 | 2.09 | 0.65 | 0.81 | 1.59 | 1.94 | 5.81 | 0.97 | 5.52 | 1.7 | 0.45 | 5.94 | 3.84 | 0.38 | 1.5 | 4.56 | 2.16 | 1.12
4 | N#Cc1ccc2[nH]c(O)c(-c3ccc(CN4CCOCC4)cn3)c2c1 | -0.18 | 0.88 | 1.33 | 0.3 | -0.02 | 0.56 | 0.82 | 1.04 | -0.04 | 0.51 | 1.77 | -0.01 | 0.4 | 2.43 | 0.48 | 0.53 | 1.1 | 1.83 | -0.4 | 2.66
5 | CN1CCN(c2ccc(-c3ccncc3-c3cc(F)c(O)c(F)c3)cc2)CC1 | 0.87 | 1.02 | 0.66 | 0.31 | 0.24 | 0.16 | 0.06 | 0.29 | 1.22 | 0.89 | 0.61 | 0.42 | 0.42 | -0.07 | 0.3 | 0.59 | 0.5 | 1.01 | 1.07 | 0.43
6 | O=C(NCCO)c1cccc(-c2cc(Nc3ccc(OC(F)(F)F)cc3)ncn2)c1 | 1.41 | 0.68 | 0.09 | 0.31 | 0.88 | 0.38 | 0.33 | 0.44 | -0.05 | 0.95 | -1.95 | 0.81 | 0.63 | -0.13 | 0.4 | 0.68 | 0.15 | 0.49 | 0.52 | 0.56
7 | CCn1c(C(=O)N(C2CC2)C2CC2)cc2c3c(ncn3C)c(Nc3cc(C)n(C)n3)nc21 | 1.18 | 1.11 | 1.61 | 0.73 | 0.2 | 0.33 | 0.6 | 1.47 | 4.36 | 1.3 | 1.23 | 0.33 | 0.44 | 1.55 | 0.13 | 0.66 | 1.38 | 2.5 | 1.2 | 0.58
8 | COc1ccc(Oc2cc(NCCC(F)(F)F)c3ncc(-c4ccc(C(=O)NC5CC5)c(C)c4)n3n2)c(F)c1F | -1.23 | 1.27 | -0.2 | 0.82 | 1 | 0.18 | 1.17 | 0.66 | -0.01 | 1.28 | 0.77 | 0.01 | 0.48 | 0.31 | 0.55 | 0.46 | 1.7 | 1.1 | 1.64 | 0.4
9 | COc1cc2ccc(=O)oc2cc1O [Scopoletin] | 0.91 | 0.02 | -0.06 | -0.04 | -0.05 | 0.41 | -1.02 | 0.39 | 0.77 | 1.18 | 0.7 | 0.13 | 0.44 | 0.02 | 0.3 | 0.69 | 0.22 | 0.41 | 0.05 | 0.47
10 | CCN1CCN(Cc2ccc(-c3cc4c(N[C@H](C)c5ccccc5)ncnc4[nH]3)cc2)CC1 | 0.7 | 1.5 | 0.28 | 0.52 | -0.08 | 0.5 | 1.12 | 0.67 | 3.81 | 0.8 | 6.37 | 0.94 | -0.21 | 1.63 | 2.76 | 0.56 | 1.13 | 3.16 | 1.7 | 0.38
11 | COc1cc(N2CCC(N3CCN(C)CC3)CC2)ccc1Nc1ncnc(Nc2ccccc2S(=O)(=O)C(C)C)n1 | 1.39 | 0.48 | 0.92 | 0.72 | 0.5 | 0.84 | 0.26 | 1.76 | 3.1 | 0.11 | 1.85 | 0.1 | 0.24 | 1.69 | 0.28 | 0.36 | 0.99 | 0.74 | 1.16 | 0.34
12 | COc1cc(CCc2cc(NC(=O)c3ccc(N4CC(C)NC(C)C4)cc3)n[nH]2)cc(OC)c1 (stereo not given) | 0.84 | 0.69 | 0.93 | 0.35 | 0.25 | 0.66 | 0.89 | 1.49 | 2.12 | -0.05 | 7.06 | 0.23 | 0.27 | 1.22 | 1.11 | 0.29 | 4.8 | 5.76 | 0.62 | 1.99
13 | CCn1c(=O)c(-c2ccc(Cl)cc2Cl)cc2cnc(Nc3ccc(N4CCNCC4)c(F)c3)nc21 | 2.04 | 0.13 | 1.12 | 5.95 | 6.72 | 2.45 | 0.21 | 0.94 | 7.16 | 1.08 | 10.1 | 8.42 | -0.88 | 4.85 | 10.7 | 0.54 | 6.99 | 11 | 3.17 | 2.82
